Results filed as inconclusive are left out. A call without a number means that no potency is given here. Some structures have more than one record in an assay (separate samples or runs), and their calls can disagree. Activity calls are given as the source filed them. Calls come from the whole dose curve; as a rule, active = well fitted curve in the direction sought with a large enough effect; inconclusive = small, poorly fitted or top-dose-only effect, or another doubt; inactive = no such curve, though single readings can be large; an effect the other way counts as inactive or inconclusive.
Experiments:
[1] = target: Thioredoxin reductase 1, cytoplasmic (Rattus norvegicus) (UniProt O89049); test: qHTS Assay for Inhibitors of Mammalian Selenoprotein Thioredoxin Reductase 1 (TrxR1) (AID 488773); conditions: Potency: inhibition; note: nearly all actives have a fitted effect of over 40% in size; note: potency is the fitted concentration of half-maximal effect
Sequence of Thioredoxin reductase 1, cytoplasmic (Rattus norvegicus) (O89049 whole entry, looked up): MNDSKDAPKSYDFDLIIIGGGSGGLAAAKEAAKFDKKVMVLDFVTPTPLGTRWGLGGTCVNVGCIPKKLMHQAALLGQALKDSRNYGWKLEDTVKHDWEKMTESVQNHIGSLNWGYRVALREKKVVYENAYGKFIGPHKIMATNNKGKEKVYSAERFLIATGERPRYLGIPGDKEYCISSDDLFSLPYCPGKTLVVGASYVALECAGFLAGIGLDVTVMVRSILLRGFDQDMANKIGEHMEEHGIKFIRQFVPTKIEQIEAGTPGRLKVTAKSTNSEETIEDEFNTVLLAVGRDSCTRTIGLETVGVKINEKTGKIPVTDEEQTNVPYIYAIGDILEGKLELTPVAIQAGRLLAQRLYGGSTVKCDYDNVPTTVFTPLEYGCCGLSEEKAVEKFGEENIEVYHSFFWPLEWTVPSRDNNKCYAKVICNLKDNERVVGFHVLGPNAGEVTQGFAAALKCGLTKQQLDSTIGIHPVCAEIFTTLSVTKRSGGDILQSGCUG
Summary of the method: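 Inhibition is scored from the loss of NADPH fluorescence between first and last reads of an 8-min kinetic run. Selenite (400 uM) was the substrate, added after 15 min compound preincubation at room temperature.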

[2] = target: Flap endonuclease 1 (Homo sapiens) (UniProt P39748); test: qHTS Validation Assay for the Inhibitors of Human Flap endonuclease 1 (FEN1) (AID 488816)
Sequence of Flap endonuclease 1 (Homo sapiens) (P39748 whole entry, looked up): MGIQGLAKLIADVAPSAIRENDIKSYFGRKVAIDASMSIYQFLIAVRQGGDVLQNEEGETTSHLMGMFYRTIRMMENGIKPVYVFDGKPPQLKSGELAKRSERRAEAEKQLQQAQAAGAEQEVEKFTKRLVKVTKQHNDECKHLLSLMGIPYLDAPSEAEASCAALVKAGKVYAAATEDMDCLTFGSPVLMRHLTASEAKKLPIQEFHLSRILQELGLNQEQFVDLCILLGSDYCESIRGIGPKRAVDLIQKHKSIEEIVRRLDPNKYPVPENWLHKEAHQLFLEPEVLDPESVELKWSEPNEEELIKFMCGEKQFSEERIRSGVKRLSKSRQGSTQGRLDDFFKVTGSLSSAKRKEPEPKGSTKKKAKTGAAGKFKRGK
Summary of the method: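 Enzyme reagent 10 nM; cpds pinned; 15 min RT preinc.; substrate 50 nM final; reads t=0 and 15 min; no-enzyme buffer wells as neg. control; normalized data, 4-parameter Hill fit.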

[3] = target: M-phase phosphoprotein 8 (Homo sapiens) (UniProt Q99549); test: qHTS Validation Assay for Inhibitors for MPP8 Chromodomain Interactions with Methylated Histone Tails (AID 488949); note: nearly all actives have a fitted effect of over 55% in size; note: potency is the fitted concentration of half-maximal effect
Sequence of M-phase phosphoprotein 8 (Homo sapiens) (Q99549 whole entry, looked up): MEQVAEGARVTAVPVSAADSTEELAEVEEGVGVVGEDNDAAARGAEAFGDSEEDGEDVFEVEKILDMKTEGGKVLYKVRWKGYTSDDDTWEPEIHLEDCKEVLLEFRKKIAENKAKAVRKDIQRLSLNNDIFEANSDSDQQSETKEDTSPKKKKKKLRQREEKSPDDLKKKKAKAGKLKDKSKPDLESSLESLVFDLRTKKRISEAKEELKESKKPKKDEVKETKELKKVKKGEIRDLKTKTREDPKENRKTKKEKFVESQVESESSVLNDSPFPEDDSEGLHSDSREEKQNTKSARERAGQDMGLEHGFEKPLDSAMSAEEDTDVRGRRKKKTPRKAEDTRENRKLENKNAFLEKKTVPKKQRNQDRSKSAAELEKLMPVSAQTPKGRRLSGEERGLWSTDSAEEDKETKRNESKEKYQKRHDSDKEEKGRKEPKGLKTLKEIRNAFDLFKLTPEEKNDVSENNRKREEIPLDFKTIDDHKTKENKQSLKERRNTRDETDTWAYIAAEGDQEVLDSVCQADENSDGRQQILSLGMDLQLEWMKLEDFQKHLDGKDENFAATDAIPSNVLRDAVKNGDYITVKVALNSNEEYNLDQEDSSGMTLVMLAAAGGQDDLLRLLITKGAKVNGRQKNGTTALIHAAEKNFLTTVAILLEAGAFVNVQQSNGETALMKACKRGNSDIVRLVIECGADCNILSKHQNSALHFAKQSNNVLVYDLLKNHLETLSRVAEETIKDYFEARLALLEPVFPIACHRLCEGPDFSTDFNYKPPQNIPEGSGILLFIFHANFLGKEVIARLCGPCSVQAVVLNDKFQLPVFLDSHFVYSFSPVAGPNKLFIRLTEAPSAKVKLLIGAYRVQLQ
Summary of the method: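 Chemiluminescent proximity assay: histidine-tag capture via nickel acceptor beads, biotin peptide via streptavidin donor beads. Protein and peptide each at 50 nM, pH 7.4, with 30 min incubations at room temperature for complex formation, compound exposure and bead binding.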

[4] = target: Chromobox protein homolog 1 (Homo sapiens) (UniProt P83916); test: qHTS Validation Assay for Inhibitors of HP1-beta Chromodomain Interactions with Methylated Histone Tails (AID 488953); note: nearly all actives have a fitted effect of over 50% in size; note: potency is the fitted concentration of half-maximal effect
Sequence of Chromobox protein homolog 1 (Homo sapiens) (P83916 whole entry, looked up): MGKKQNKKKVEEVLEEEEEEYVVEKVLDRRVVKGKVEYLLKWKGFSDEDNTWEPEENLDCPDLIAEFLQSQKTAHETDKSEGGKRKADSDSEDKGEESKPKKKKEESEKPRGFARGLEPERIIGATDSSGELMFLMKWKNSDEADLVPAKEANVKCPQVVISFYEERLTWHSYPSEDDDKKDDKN
Summary of the method: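 Disruption of preformed HP1-beta:H3K9me3 peptide complexes (both 50 nM, PBS pH 7.4 with 0.01% Tween-20) is measured by AlphaScreen after 30 min compound exposure at room temperature, using streptavidin donor and nickel chelate acceptor beads at 10 ug/mL final.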

[5] = target: Thyrotropin receptor (Homo sapiens) (UniProt P16473); test: qHTS Assay for Antagonists of the Thyroid Stimulating Hormone Receptor (AID 488980); note: series mostly up to about 58 µM
Sequence of Thyrotropin receptor (Homo sapiens) (P16473 whole entry, looked up): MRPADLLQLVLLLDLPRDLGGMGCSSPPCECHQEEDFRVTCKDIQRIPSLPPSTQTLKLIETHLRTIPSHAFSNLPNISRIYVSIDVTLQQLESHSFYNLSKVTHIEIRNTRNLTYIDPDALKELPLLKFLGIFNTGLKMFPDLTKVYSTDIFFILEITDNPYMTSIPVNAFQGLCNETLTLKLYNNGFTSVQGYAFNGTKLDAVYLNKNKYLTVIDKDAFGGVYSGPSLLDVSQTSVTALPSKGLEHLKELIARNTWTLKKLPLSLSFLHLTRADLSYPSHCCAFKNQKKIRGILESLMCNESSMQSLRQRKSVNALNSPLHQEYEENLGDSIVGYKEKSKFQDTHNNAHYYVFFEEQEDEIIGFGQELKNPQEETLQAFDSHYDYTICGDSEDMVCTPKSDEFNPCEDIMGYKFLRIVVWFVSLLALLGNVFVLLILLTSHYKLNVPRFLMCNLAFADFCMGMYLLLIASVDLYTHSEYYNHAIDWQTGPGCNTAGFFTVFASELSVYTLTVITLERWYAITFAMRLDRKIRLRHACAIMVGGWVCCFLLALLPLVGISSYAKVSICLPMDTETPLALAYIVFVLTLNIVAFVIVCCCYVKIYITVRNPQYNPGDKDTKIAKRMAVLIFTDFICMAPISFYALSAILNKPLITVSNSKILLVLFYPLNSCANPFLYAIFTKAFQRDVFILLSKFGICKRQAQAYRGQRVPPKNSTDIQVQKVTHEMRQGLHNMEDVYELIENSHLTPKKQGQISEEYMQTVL
Summary of the method: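 Inhibition of TSH-stimulated cAMP accumulation was quantified by homogeneous time-resolved FRET in TSHR-transfected HEK293 cells. Agonist: TSH, 4 nM final (EC80).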

[6] = target: D(1A) dopamine receptor (Homo sapiens) (UniProt P21728); test: HTS Assay for Allosteric Agonists of the Human D1 Dopamine Receptor: Primary Screen for Agonists (AID 488981); note: potency is the fitted concentration of half-maximal effect
Sequence of D(1A) dopamine receptor (Homo sapiens) (P21728 whole entry, looked up): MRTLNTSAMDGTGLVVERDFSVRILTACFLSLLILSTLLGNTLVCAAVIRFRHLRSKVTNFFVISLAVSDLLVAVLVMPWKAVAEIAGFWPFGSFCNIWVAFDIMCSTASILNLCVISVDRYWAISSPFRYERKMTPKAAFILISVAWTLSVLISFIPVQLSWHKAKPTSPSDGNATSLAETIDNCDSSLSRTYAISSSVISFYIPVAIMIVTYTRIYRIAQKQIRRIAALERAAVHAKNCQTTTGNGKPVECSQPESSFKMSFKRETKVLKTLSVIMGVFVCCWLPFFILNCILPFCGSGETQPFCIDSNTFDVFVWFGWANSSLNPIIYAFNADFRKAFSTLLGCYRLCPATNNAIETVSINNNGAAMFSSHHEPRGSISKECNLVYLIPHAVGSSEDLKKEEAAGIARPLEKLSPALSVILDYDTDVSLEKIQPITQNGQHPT
Summary of the method: (§1)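 Tetracycline-induced HEK293 Trex D1 cells with forced coupling to calcium, loaded with no-wash calcium dye; kinetic fluorescence read 180 s after compound addition for agonism, then a further 180 s after an EC20 dopamine challenge for potentiation.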

[7] = target: D(1A) dopamine receptor (Homo sapiens) (UniProt P21728); test: HTS Assay for Allosteric Agonists of the Human D1 Dopamine Receptor: Primary Screen for Potentiators (AID 488982)
Summary of the method: as §1

[8] = target: D(1A) dopamine receptor (Homo sapiens) (UniProt P21728); test: HTS Assay for Allosteric Agonists of the Human D1 Dopamine Receptor: Primary Screen for Antagonists (AID 488983);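 note: calcium flux response to an EC80 dopamine challenge measured with no-wash dye; nearly all actives have a fitted effect of over 65% in size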; note: potency is the fitted concentration of half-maximal effect
Summary of the method: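 Kinetic fluorescence at 1 cycle/sec tracked intracellular calcium in force-coupled, tetracycline-inducible HEK293 T-REx D1 cells. Loss of response to an EC80 dopamine dose, given 180 s after compound, marked antagonists.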

[9] = target: Methanococcus maripaludis chaperonin (MmCpn) (UniProt Q6LX38); test: High-Throughput Screening for Modulators of Cytosolic Chaperonin Activity: MmCpn Primary Screen (AID 488978)
Sequence of Methanococcus maripaludis chaperonin (MmCpn) (Q6LX38 1-543): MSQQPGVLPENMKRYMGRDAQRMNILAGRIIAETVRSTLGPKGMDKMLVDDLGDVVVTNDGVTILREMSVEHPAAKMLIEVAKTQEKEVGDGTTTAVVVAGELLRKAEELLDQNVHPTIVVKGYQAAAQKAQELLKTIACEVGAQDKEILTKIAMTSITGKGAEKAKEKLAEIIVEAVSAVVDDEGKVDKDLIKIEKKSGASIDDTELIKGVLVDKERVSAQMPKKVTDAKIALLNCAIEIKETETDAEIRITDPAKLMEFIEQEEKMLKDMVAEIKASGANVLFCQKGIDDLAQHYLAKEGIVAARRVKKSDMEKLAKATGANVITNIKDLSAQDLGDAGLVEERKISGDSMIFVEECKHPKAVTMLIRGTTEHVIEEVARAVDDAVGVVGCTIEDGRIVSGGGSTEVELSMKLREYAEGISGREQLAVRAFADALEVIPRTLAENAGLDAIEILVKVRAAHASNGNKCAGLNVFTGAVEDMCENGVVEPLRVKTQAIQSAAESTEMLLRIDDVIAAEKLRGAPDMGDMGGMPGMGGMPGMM
Summary of the method: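 HTRF readout (320 nm excitation, 590/665 nm emission) of ADP generated by 50 nM MmCpn hydrolysing 30 uM ATP during 10 min at 37C; compound preincubated 5 min RT.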

[10] = target: Transient receptor potential cation channel subfamily V member 1 (Homo sapiens) (UniProt Q8NER1); test: HTS Assay for Compounds that Act as Enhancers of the Vanilloid Receptor 1 (AID 488979)
Sequence of Transient receptor potential cation channel subfamily V member 1 (Homo sapiens) (Q8NER1 whole entry, looked up): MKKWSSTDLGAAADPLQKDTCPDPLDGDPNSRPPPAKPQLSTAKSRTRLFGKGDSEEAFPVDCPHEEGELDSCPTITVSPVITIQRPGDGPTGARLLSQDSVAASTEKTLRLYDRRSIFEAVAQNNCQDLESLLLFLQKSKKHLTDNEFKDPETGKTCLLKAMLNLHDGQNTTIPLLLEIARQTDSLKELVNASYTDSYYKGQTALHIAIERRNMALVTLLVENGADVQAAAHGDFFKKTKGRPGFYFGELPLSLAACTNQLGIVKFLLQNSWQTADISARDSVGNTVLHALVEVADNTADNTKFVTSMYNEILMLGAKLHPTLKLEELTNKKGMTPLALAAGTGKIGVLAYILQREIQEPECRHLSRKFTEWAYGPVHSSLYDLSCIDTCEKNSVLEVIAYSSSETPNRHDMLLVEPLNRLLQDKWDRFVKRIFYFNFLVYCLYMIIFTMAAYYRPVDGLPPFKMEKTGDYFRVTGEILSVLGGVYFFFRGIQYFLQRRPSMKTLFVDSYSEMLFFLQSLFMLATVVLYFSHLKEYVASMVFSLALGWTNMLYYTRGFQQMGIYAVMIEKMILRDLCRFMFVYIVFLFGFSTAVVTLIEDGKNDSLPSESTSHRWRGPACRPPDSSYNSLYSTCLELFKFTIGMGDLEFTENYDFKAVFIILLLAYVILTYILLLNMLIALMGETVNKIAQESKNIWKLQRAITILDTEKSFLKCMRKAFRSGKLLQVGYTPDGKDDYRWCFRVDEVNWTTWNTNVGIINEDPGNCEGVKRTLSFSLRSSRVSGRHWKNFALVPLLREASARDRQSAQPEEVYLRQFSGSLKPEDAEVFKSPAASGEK
Summary of the method: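 TRPV1 cells loaded with Fluo-8 calcium dye; compound added and Ca2+ signal (ex 480/em 520 nm) followed 3 min, then capsaicin at EC20 added and read 2 more min to detect enhancement.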

SMILES | Potency [1] | Potency [2] | Potency [3] | Potency [4] | outcome [5] | Potency [6] | Potency [7] | Potency [8] | outcome [9] | outcome [10]
CCN1CCC[C@H]1CNC(=O)c1c(O)c(Cl)cc(Cl)c1OC | inactive | inactive | inactive | inactive | inactive | inactive | inactive | inactive |  | 
CN(C)CCOC(=O)COc1ccc(Cl)cc1 | inactive | inactive | inactive | inactive | inactive | inactive | inactive | inactive |  | 
CN(C)C/C=C(/c1ccc(Br)cc1)c1cccnc1 | inactive | inactive | inactive |  | inactive | inactive | inactive | 12.6 µM (active) | inactive | 
OCCN1CCN(CCCN2c3ccccc3C=Cc3ccccc32)CC1 | inactive | inactive | inactive |  | inactive | inactive | inactive | 11.2 µM (active) |  | 
NC1=NCC2c3ccccc3Cc3ccccc3N12 (stereo unspecified) | inactive | inactive | inactive | inactive |  | inactive | inactive | 15.8 µM (active) |  | 
COc1ccc2c(c1OC)C(=O)O[C@@H]2[C@H]1c2c(cc3c(c2OC)OCO3)CCN1C | inactive | inactive | inactive |  |  | inactive | inactive | inactive | inactive | 
Fc1ccc(C(c2ccc(F)cc2)N2CCN(C/C=C/c3ccccc3)CC2)cc1 | inactive | inactive | inactive |  | inactive | inactive | inactive | inactive |  | inactive
O=C1CC2(CCCC2)CC(=O)N1CCCCN1CCN(c2ncccn2)CC1 | inactive | inactive | inactive |  | inactive | inactive |  | inactive | inactive | 
C[n+]1cc2c3c(ccc2c2ccc4cc5c(cc4c21)OCO5)OCO3 | inactive | inactive | 31.6 µM (active) and inactive | inactive |  | inactive | inactive | inactive |  | 
CCc1c(C)[nH]c2c1C(=O)C(CN1CCOCC1)CC2 (stereo unspecified) | 29.9 µM (active) | inactive | inactive |  | inactive | inactive | inactive | 14.1 µM (active) | inactive | 
CCCN(CCC)C(=O)C(CCC(=O)O)NC(=O)c1ccccc1 (stereo unspecified) | inactive | inactive | inactive | inactive |  | inactive | inactive | inactive |  | 
Nc1nc(N)c2nc(-c3ccccc3)c(N)nc2n1 | inactive | inactive | inactive |  | inactive | inactive | inactive | inactive | inactive | inactive
CCCNC(C)C(=O)Nc1ccccc1C (stereo unspecified) | inactive | inactive | inactive |  | inactive | inactive | inactive | inactive |  | inactive
OC(CCN1CCCCC1)(c1ccccc1)C1CCCCC1 (stereo unspecified) | inactive | inactive | inactive | inactive | inactive | inactive | inactive | inactive |  | 
CCCC(C(=O)OCCN(CC)CC)(c1ccccc1)c1ccccc1 | inactive | inactive | inactive |  | inactive | inactive | inactive | inactive | inactive | inactive
COCCOC(=O)C1=C(C)NC(C)=C(C(=O)OC(C)C)C1c1cccc([N+](=O)[O-])c1 (stereo unspecified) | inactive | inactive | inactive |  | inactive | inactive | inactive | inactive | inactive | 
c1cc(CN2CCCCC2)cc(OCCCNc2nc3ccccc3s2)c1 | inactive | inactive | inactive |  | inactive | inactive | inactive |  | inactive | 
CCn1cc(C(=O)O)c(=O)c2cc3c(cc21)OCO3 | inactive | inactive | inactive |  | inactive | inactive | inactive | inactive | inactive | inactive
CC(C)(Oc1ccc(CCNC(=O)c2ccc(Cl)cc2)cc1)C(=O)O | inactive | inactive | inactive | inactive |  | inactive | inactive | inactive |  | 
C(=C\c1ccccc1)/CN1CCN(C(c2ccccc2)c2ccccc2)CC1 | inactive | inactive | inactive |  | inactive | inactive | inactive | inactive | inactive | 

SMILES | Potency [1] | Potency [2] | Potency [3] | Potency [4] | outcome [5] | Potency [6] | Potency [7] | Potency [8] | outcome [9] | outcome [10]
CN(C)CCCN1c2ccccc2Sc2ccccc21 | inactive | inactive | inactive |  |  |  | inactive | 5.01 µM (active) | inactive | 
Cc1cc(C)c(/C=C2\C(=O)Nc3ccccc32)[nH]1 | inactive | inactive | 7.94 µM (active) and inactive |  | inactive | 15.8 µM (active) | inactive | inactive | inactive | 
COCC(=O)O[C@]1(CCN(C)CCCc2nc3ccccc3[nH]2)CCc2cc(F)ccc2[C@@H]1C(C)C | inactive | inactive | inactive |  | inactive |  | inactive |  | inactive | 
CCCN1C[C@H](CSC)C[C@@H]2c3cccc4[nH]cc(c34)C[C@H]21 | inactive | inactive | inactive |  | inactive | inactive | inactive |  | inactive | inactive
Cc1scc2c1N(C(=O)CN1CCN(C)CC1)c1ccccc1NC2=O |  |  | inactive |  | inactive | inactive |  | inactive | inactive | 
CN1C[C@H](C(=O)N[C@]2(C)O[C@@]3(O)[C@@H]4CCCN4C(=O)[C@H](Cc4ccccc4)N3C2=O)C[C@@H]2c3cccc4[nH]cc(c34)C[C@H]21 | inactive | inactive |  |  |  | inactive |  |  | inactive | 
C[C@]12CCC(=O)C=C1CC[C@@H]1[C@@H]2C(=O)C[C@@]2(C)[C@H]1CC[C@]2(O)C(=O)CO |  | inactive | inactive |  | inactive | inactive | inactive | inactive | inactive | inactive
Brc1c(NC2=NCCN2)ccc2nccnc12 |  |  | inactive |  | inactive | inactive | inactive | inactive | inactive | 
CC[N+](C)(C)c1cccc(O)c1 |  |  | inactive | inactive | inactive | inactive | inactive | inactive | inactive | 
NC(N)=N/N=C/c1c(Cl)cccc1Cl | inactive |  | inactive | inactive | inactive | inactive |  |  | inactive | 
Cc1ccc(/C(=C\CN2CCCC2)c2ccccn2)cc1 | inactive |  |  | inactive | inactive | inactive | inactive | inactive |  | 
COC(=O)[C@@H](N)Cc1ccc(O)c(O)c1 |  | inactive | inactive | inactive | inactive | inactive | inactive | inactive | inactive | 
C[C@]12CCC(=O)C=C1CC[C@@H]1[C@@H]2CC[C@@]2(C)[C@H]1CC[C@]2(O)C(=O)CO | inactive |  | inactive | inactive | inactive | inactive | inactive | inactive |  | 
COCCCC/C(=N\OCCN)c1ccc(C(F)(F)F)cc1 | inactive |  | inactive | inactive | inactive |  | inactive | inactive | inactive | 
c1cnc(N2CCN(Cc3ccc4c(c3)OCO4)CC2)nc1 | inactive |  | inactive | inactive | inactive | inactive | inactive | inactive |  | inactive
CN(C)C(=O)Oc1ccc[n+](C)c1 | inactive | inactive |  |  | inactive | inactive | inactive | inactive | inactive | inactive
COC(=O)C1=C(C)NC(C)=C(C(=O)OC(C)(C)CN(C)CCC(c2ccccc2)c2ccccc2)C1c1cccc([N+](=O)[O-])c1 (stereo unspecified) | inactive | inactive |  | 25.1 µM (active) |  | inactive | inactive | inactive | inactive | 
Cc1nnc(SCC2=C(C(=O)O)N3C(=O)[C@@H](NC(=O)Cn4cnnn4)[C@H]3SC2)s1 |  |  |  |  | inactive | inactive | inactive | inactive | inactive | inactive
COc1ccc([C@@H]2Sc3ccccc3N(CCN(C)C)C(=O)[C@@H]2OC(C)=O)cc1 |  |  | inactive | inactive | inactive | inactive |  | inactive |  | 

— PubChem BioAssay (NCATS)
